# Results taken from ChEMBL document CHEMBL4888484, “Replenishing the malaria drug discovery pipeline: Screening and hit evaluation of the MMV Hit Generation Library 1 (HGL1) against asexual blood stage Plasmodium falciparum ,using a nano luciferase reporter read-out” (2022).
# Hit rate of the full screen: of about 4,800 compounds, about 410 (8.5%) showed an effect of 50% or more. The sample holds strong results, similar compounds and a random draw of the others, so the mix is not that of the screen.
# System: Plasmodium falciparum
# Assay: Confirmatory screen in NF54 pLDH assay, in single point, at 2uM, 72h
# Format: functional, Erythrocyte
# Conditions: timepoint 72 hour
row,Structure (SMILES),% Inhibition [%]
1,CC(C)O[C@@H]1CCN(C[C@H](O)c2ccc(C(F)(F)F)cc2)C1,42
2,O=C1OC2(c3ccccc31)C(c1ccccc1)CC(=O)N2Cc1ccccc1 (stereo unspecified),-21
3,COc1ccccc1N(Cc1ccccc1)C1=NC(=[N+](Cc2ccccc2)c2ccccc2OC)c2ccccc21,67
4,O=C(Nc1cccc(C(F)(F)F)c1)C(Oc1ccccc1)Oc1ccccc1,-19
5,O=C(CN1C(=O)N[C@H](c2ccc(F)cc2)C1=O)Nc1ccc2c(c1)OCCO2,5
6,O=C(O)Cc1cccc(NC(=O)C2C3Cc4ccccc4C32)c1 (stereo unspecified),2
7,NC(=O)c1nnn2c1C(=O)N[C@H](c1ccc(Cl)cc1)C2,-13
8,O=C(NCCCN1CCOCC1)C1C2CCCC21 (stereo unspecified),8
9,COc1ccc(CNC(=O)c2ccc(N3C(=O)[C@@H]4Cc5c([nH]c6ccccc56)C(c5cccc(OC)c5)N4C3=O)cc2)cc1 (stereo partly specified),32
10,c1ccc(CC2CCN(c3[nH]cnc4ncnc3-4)CC2)cc1,11
11,O[C@](C#CCN1CCOCC1)(c1ccccc1)C1CC1,14
12,O=C(Cc1ccccc1)Nc1c2c(nc3c1CCC3)CCCC2,8
13,CCc1ccc(NC(=O)[C@H](C)N2CCC(NS(=O)(=O)c3cccs3)CC2)cc1,77
14,COc1ccc(-c2cn3cc(C)nc3n2C)cc1,0
15,CN(C)c1ccc2c(c1)CN(C(=O)c1ccccc1S(C)(=O)=O)CC2,-5
16,CC[n+]1c(/C=C/N(C)c2ccccc2)oc2ccc(-c3ccccc3)cc21,91
17,CC(C)c1ccc(-c2nc(CN3CCCCC3)cc(CN3CCCCC3)c2O)cc1,95
18,Cc1c(C(=O)NC2CC2)cc(-c2ccccc2)n1C,6
19,Brc1cnn(Cc2cnc(NC3C4CCOC4C34CCC4)s2)c1 (stereo unspecified),4
20,COc1ccc(C2CC(c3ccccc3)N(C(C)=O)c3ncnn32)cc1 (stereo unspecified),-7
21,O=C(Nc1ccc(N2CCn3c(nc4cc(Cl)ccc43)C2)cc1)NC1CCCCC1,-13
22,CCOc1ccc(CN2CC[C@H](Nc3ncccn3)[C@@H](O)C2)cc1Cl,-18

row,Structure (SMILES),% Inhibition [%]
1,CCCn1c(C)cnc1C1CN(S(=O)(=O)c2cc(Cl)ccc2Cl)C1,6
2,Brc1cccc2c1OCC[C@@H]2Nc1ncnc2nc[nH]c12,4
3,COc1ccc(OC)c(S(=O)(=O)N2C[C@H]3CCCC(=O)N[C@H]3C2)c1,9
4,C=CCNC(=O)CCC(=O)NCc1ccco1,13
5,C[C@H]1C[C@@H](O)CCN1C(=O)c1cccc2sc(C(F)(F)F)nc12,3
6,Cc1ccc(S(=O)(=O)N2CC(C)N(C(=O)N3CCOCC3)C2C)cc1 (stereo unspecified),14
7,CCC(=O)N(CCN(C)C)Cc1c(-c2ccccc2)noc1N1CCCCC1,13
8,O[C@@H](CNCc1ccsc1C(F)(F)F)c1cc(Cl)c2c(c1)OCCO2,29
9,CS(=O)(=O)CC1(CC(=O)N[C@H](c2ccccc2)C2CCC2)CC1,11
10,COc1ccc(-n2ncc3c(NCCNC(=O)c4ccccc4Cl)nc(C)nc32)cc1,-27
11,O=C1NCCC[C@@H]1Nc1ccc(C(F)(F)F)nn1,2
12,CCc1cccc(NC(=O)Cn2ccc3ccc(-c4nnc(C)o4)cc32)c1,89
13,CC[C@H](O)CCNC(=O)Nc1ncc(CC(C)C)s1,2
14,NS(=O)(=O)c1ccc(CCNc2nc(-c3ccccc3)nc3ccccc23)cc1,5
15,CCc1cc(C(=O)N2CCC[C@H](C)C2)c2c(C3CC3)nn(-c3ccccc3)c2n1,4
16,COc1cc(N2CCn3c(nc4ccccc43)C2)ccc1NC(=O)c1ccc(C)cc1,-23
17,Cc1cc(Cn2c(=O)n(Cc3ccccc3)c3ccncc32)on1,7
18,CNc1nc(NCc2ccccc2)nc2ccccc12,91
19,O=C(NCCN1CCCC1)c1ccc2nc(-c3ccc(Cl)cc3)cn2c1,70
20,O=C(N[C@@H](N1CCCCCC1)C(Cl)(Cl)Cl)c1cccc(Cl)c1,-20
21,CC1CCC2(CC1)N=C(c1ccccc1)C(=O)N2CC(=O)N[C@H]1CCc2ccccc21 (stereo partly specified),-4
22,NC(=O)N1CCC[C@H]1C(=O)NC1CC(=O)N(C2CC2c2ccccc2)C1 (stereo partly specified),8

row,Structure (SMILES),% Inhibition [%]
1,Cc1cc(C)n(S(=O)(=O)c2ccc3c(c2)OCCO3)n1,7
2,O=c1[nH]cnc2c1nc(N1CCCCC1)n2C1OC(CO)C(O)C1O (stereo unspecified),3
3,N#Cc1c(N2CCCCC2)ncc2c(=O)c3ccccc3[nH]c12,8
4,Cc1ccc(NC(=O)CC(=O)O)c(C)c1,-5
5,COc1ccc(F)cc1S(=O)(=O)N1CCc2noc(N)c2C1,63
6,CCn1cc(Cl)c(-c2nnc(-c3cccs3)o2)n1,0
7,Cc1ccc(-c2ccnn2C)cc1NC(=O)[C@H]1CCCOC1,13
8,Cc1nn(Cc2ccccc2)c2nc(C3CC3)cc(C(=O)N3CCOCC3)c12,1
9,Cc1n(CC(=O)c2ccccc2)c2ccccc2[n+]1CC(=O)c1ccccc1,66
10,CC1(C)CC(=O)C2(Cc3ccccc3N3CCN(Cc4ccccc4)C[C@H]32)C(=O)C1,12
11,N#Cc1c(NC(=O)CN2CCC[C@@H]2CO)sc2c1CCCCC2,0
12,COc1ccc(NC(=O)c2nc(Nc3ccccc3)c3ccccc3n2)cc1,7
13,O=S(=O)(c1ccccc1)N1CCN(S(=O)(=O)c2ccc(Cl)cc2)C1,11
14,COc1ccc(N2CCN(Cc3cc(-c4ccc(Cl)cc4)no3)CC2)cc1,-19
15,COc1ccc(CN2CC(C)OC3(CCOC3)C2)cc1Cl (stereo unspecified),6
16,Cc1ccc[n+](Cc2ccc3ccccc3n2)c1,53
17,CCn1c(=O)c(N2CCC(C(=O)NCCCc3ccccc3)CC2)nc2cccnc21,-22
18,O=C(C[C@@H]1NC(=O)c2ccccc2NC1=O)NCc1ccc(Cl)cc1Cl,-6
19,CC(C)(C)CC(C)(C)NC(=O)c1ccc2nc(N3C(=O)CCC3=O)sc2c1,9
20,COc1ccc(-c2noc([C@H](C)NC(=O)N3CCNC(=O)C3)n2)cc1OC,6
21,COC1CCC(CC(=O)N[C@H]2CC(=O)N(c3ccccc3)C2)CC1 (stereo partly specified),10
22,Cc1ccc(S(=O)(=O)CC(=O)NC(C)(C)C)cc1,5
